# Test results taken from ChEMBL document CHEMBL4513216, “Probing the Open Global Health Chemical Diversity Library for Multistage-Active Starting Points for Next-Generation Antimalarials” (ACS Infect Dis, 2020).
# In all, about 69,000 compounds went through this assay and about 8,600 (12%) showed an effect of 50% or more. Shown is part of a subset that was picked to be rich in strong results.
# Test system: Plasmodium berghei
# Assay: Screen against P. berghei liver stage (PbLuc), transformed with Luciferase, at 10uM
# Assay type: functional, HepG2
# Details: tested at 10 uM
row,SMILES,INHIBITION [%]
1,COCC1CC2(CCN(C(N)=O)CC2)CN1Cc1csc(C)n1 (stereo not given),41
2,Cc1nn(C)c(=O)c2nn(-c3cccc(Cl)c3)c(C)c12,37.2
3,CC(=O)NCc1cc2n(n1)CCN(Cc1cc(-c3ccccc3)no1)C2,32.2
4,O=S(=O)(C1CC1)N1CCO[C@H]2[C@@H](Oc3ncccc3F)CC[C@@H]21,-30
5,CC(=O)N1CCCC(c2ccc3sc(N)nc3n2)C1 (stereo not given),26.3
6,Cc1cncc(C(=O)N2C[C@@H]3CN(S(C)(=O)=O)CCO[C@@H]3C2)c1,-7.24
7,COc1ccc(C)c(NC(=O)NCc2ncnn2C)c1,51.1
8,OC1(CN2CCCCC2)CCN(c2cc(C(F)(F)F)ccn2)C1 (stereo not given),33.9
9,Cc1cc(C)nc(N2CC=C[C@H]2C(=O)NCc2ccc3c(c2)OCO3)n1,25.8
10,Cc1nc(CN2C(=O)CCC23CCN(c2ncccc2C)CC3)cs1,37.2
11,CS(=O)(=O)NC1CCc2[nH]c(=O)ccc2C1 (stereo not given),30.5
12,CN(CC(=O)NCC(F)(F)F)C(=O)c1ccc(=O)[nH]c1,-10.8
13,COc1ccccc1CNc1cnn(CC(F)F)c1,14.5
14,c1cnn(CC2CCCN2Cc2nc(C3CC3)no2)c1 (stereo not given),11.4
15,CN1CC(=O)N(c2cccc(F)c2)CC12CCN(Cc1cccnc1)C2 (stereo not given),1.58
16,Cn1cc(C(=O)OC2CN(c3nc4c(C(F)(F)F)cccc4s3)C2)nn1,-45.6
17,Cc1ccc(N2CCC3(CCN(C(=O)c4ccsc4)CC3)CC2)nn1,9.63
18,CNC(=O)[C@H]1C[C@@H]2CN(Cc3c(C)noc3C)C[C@@H]2N1C(C)=O,22.2
19,COCCC(=O)N1CCCC(CCC(=O)NCc2cccc(OC)c2)C1 (stereo not given),9.52
20,CN1C(=O)CC(C(=O)O)C12CCN(c1ccc3c(n1)CCCC3)CC2 (stereo not given),-11.7
21,Cc1nc(C)n(CC2CN(CCOc3ccccc3C#N)CCO2)n1 (stereo not given),-15.5
22,CC(C)c1noc(C(C)N2CCN(Cc3noc(C4CC4)n3)CC2)n1 (stereo not given),27.6
23,CCN(CC)Cc1nnc2sc(C(C)Oc3ccccc3)nn12 (stereo not given),-2.93
24,CS(=O)(=O)N1C[C@H](C(=O)Nc2cccnc2)C[C@H]2OCC[C@H]21,30.5
25,Cc1cccc(CN2CCc3ncnc(N4CCOCC4)c3CC2)n1,-9.86
26,CN(Cc1ccsc1)C(=O)CS(=O)(=O)Cc1ccc(Cl)c(Cl)c1,9.32
27,Cc1noc(C)c1S(=O)(=O)NCC(C)(O)c1ccc2c(c1)OCO2 (stereo not given),31.3
28,NC(=O)CNC(=O)c1cc(Cn2cnc3ccccc32)[nH]n1,-72.5

row,SMILES,INHIBITION [%]
1,CC(C)NC(=O)N1CC[C@@H](N(C)C)[C@@H]1Cc1ccncc1,28.2
2,CN(C)c1ncccc1CNS(=O)(=O)c1ccccc1F,34.7
3,Cc1ccc(-c2nc(CN(Cc3ccco3)C3CCS(=O)(=O)C3)cs2)o1 (stereo not given),62.8
4,COC[C@@H]1CCC[C@]12CN(S(=O)(=O)c1cccs1)CCO2,54.1
5,CC(C)c1nnc2n1CCN(Cc1cc(Cl)c3c(c1)OCO3)C2,33.7
6,O=C(O)c1cc(S(=O)(=O)Nc2cccc3c2OCCO3)c(Cl)cc1F,81.7
7,Cc1cc(N2CCN(Cc3ccc(-c4cc[nH]n4)o3)CC2)cc(C)n1,52.4
8,CCNc1cc2c(nn1)CCN(C(=O)c1cc(C)n(C3CC3)c1C)C2,35.9
9,CC(C)NC(=O)N1CCCn2cnc(CO)c2C1,-3.77
10,O=C(NCCNC(=O)c1scnc1Cl)c1ccccc1,30.3
11,NC(=O)C1CCN(Cc2ccc(S(=O)(=O)N3CCCC3)o2)CC1,16.5
12,CCc1nc2n(n1)CC(NCC(=O)Nc1oc(C)c(C)c1C#N)CC2 (stereo not given),-13.5
13,CN1CCC/C1=N\S(=O)(=O)c1ccc(NC(=O)CCc2cccs2)cc1,27.4
14,c1cnc(N2CCC3(CC2)CC(NCC2CC2)c2ccccc23)nc1 (stereo not given),88.1
15,CN(C)C(=O)COC[C@@H]1CC[C@H]2[C@H](CCN2c2ncccn2)O1,0.542
16,CC(=O)N1CCC(NC(=O)c2cc(Cl)ccc2O)CC1,61
17,CN(Cc1ccsc1)C(=O)c1ccc2c(c1)NC(=O)CO2,6.8
18,CN1C(=O)C2(NC(=O)c3ccccc3O2)c2ccccc21 (stereo not given),34
19,CCc1cnc(CN(C)C(C)C(=O)N2CCc3ccccc3C2)s1 (stereo not given),62
20,Cn1nccc1C(=O)N1CCCC1c1[nH]ncc1C(N)=O (stereo not given),-31
21,c1cc(C2CC2)n2cnc(C3CN(Cc4ccncc4)CCO3)c2c1 (stereo not given),51.2
22,Cc1cccc2c1cnn2CCC(=O)NCc1csc(C2CC2)n1,23.6
23,CNS(=O)(=O)c1cccc(C(C)NCc2ccc(F)cc2F)c1 (stereo not given),65.4
24,CC(C)c1nc(CN2CCN(Cc3ccccn3)CC2)cs1,-53.5
25,Cc1cc(S(=O)(=O)N2CCc3ccc(F)cc32)cc(C(=O)O)c1C,61.3
26,CNC(=O)c1cc2c(nc1NCC(C)C)CCN(S(C)(=O)=O)CC2,-26.1
27,Cc1cc(N2CCN(C3CCSCC3)CC2)n2nc(C)c(C)c2n1,51.4
